From ChEMBL document CHEMBL3988442, “University of Dundee, Small-Polar-MMV Screening Library” (2021)

How the values were obtained:
[1] = target: T1, Aspartate--tRNA(Asp/Asn) ligase (Mycobacterium tuberculosis (strain ATCC 25618 / H37Rv)) (UniProt P9WFW3); test: Assay for Asp RNA synthetase-1 from Mycobacterium tuberculosis; assay type: functional; parameters: scale not given: direction of the effect not stated beside the values; settings: 30 µM; also: in the data most compounds retested in dose-response had high values
T1 sequence (whole entry): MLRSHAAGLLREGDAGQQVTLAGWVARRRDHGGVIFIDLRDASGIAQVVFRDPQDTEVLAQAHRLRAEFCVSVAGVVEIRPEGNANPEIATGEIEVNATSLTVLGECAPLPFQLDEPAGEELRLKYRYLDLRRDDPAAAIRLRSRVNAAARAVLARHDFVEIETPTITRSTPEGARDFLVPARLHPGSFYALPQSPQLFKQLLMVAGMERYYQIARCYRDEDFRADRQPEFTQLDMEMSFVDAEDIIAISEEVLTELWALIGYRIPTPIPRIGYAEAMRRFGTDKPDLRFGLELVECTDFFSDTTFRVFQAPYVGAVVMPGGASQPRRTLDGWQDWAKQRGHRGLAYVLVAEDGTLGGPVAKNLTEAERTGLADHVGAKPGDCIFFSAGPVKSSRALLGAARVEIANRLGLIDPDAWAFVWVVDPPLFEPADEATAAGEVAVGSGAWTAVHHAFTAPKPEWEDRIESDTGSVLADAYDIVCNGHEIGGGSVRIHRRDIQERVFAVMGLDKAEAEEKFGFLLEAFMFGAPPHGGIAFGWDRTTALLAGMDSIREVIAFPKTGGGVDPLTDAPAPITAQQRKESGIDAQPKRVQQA

[2] = target: Shiga toxin 2 (Escherichia coli O157:H7) (UniProt P09385+P09386); test: E. coli 0.157:H7 Shiga Toxin SOP - stx2 screening assay; assay type: functional; parameters: scale not given: direction of the effect not stated beside the values; settings: 30 µM

SMILES	Percent Effect [1]	Percent Effect [2]
CC(C)c1cc(NC(=O)c2ccc(NC3CC3)nc2)[nH]n1	-1.67%	-52%
Cc1nc(C)n(CC2CCCN(CC(=O)Nc3c(C)n[nH]c3C)C2)n1 (configuration not stated)	-1.34%	32.2%
Cc1ccc(C(=O)NCCCNS(C)(=O)=O)cc1-n1cccc1	-0.21%	-17.9%
CCc1nccn1C1CCCN(C(=O)c2cn3c(C)cccc3n2)C1 (configuration not stated)	-4.04%	4.17%
CC(=O)c1cccc(OCCCC(=O)N(C)CCc2ccncc2)c1	-0.591%	-45.6%
Cc1ccc(C)c(C(NC(=O)C2CC2)c2cccnc2)c1 (configuration not stated)	-0.277%	-13.4%
FC(F)(F)c1cccc(C2(CNCc3ccncc3)CCOCC2)c1	2.66%	-27.1%
Cc1nn(C)c2c(NCc3cccnc3)nc(C3CC3)nc12	8.74%	-7.86%
Cc1cc(C)n(CC2CCCN2C(=O)c2ccc(C(N)=O)cn2)n1 (configuration not stated)	-3.07%	-49.3%
CCN(CC1CCOC1)C(=O)Nc1ccc(-n2cncn2)nc1 (configuration not stated)	-0.722%	-25.9%
Cc1cccc(CN2C(=O)CC[C@@H]3[C@H]2CCN3Cc2ccc(C)s2)n1	7.52%	-11.3%
CSCc1cccc(S(=O)(=O)NCCCn2ccnc2)c1	11%	-15.1%
Cc1cc(C(=O)NC2CCc3nc(C)cn3C2)[nH]n1 (configuration not stated)	-3.72%	-2.92%
CCn1ccnc1CN1C[C@@H](CN2CCCC2)[C@@H](CO)C1	-3.33%	6.48%
CS(=O)(=O)N1CCN(C(=O)Cn2ccc3c(Cl)cccc32)CC1	-0.673%	-16.5%
CC(C)Nc1ncnc2c1CCN(C(=O)Cc1ccccn1)CC2	3.17%	-44.7%
c1ccc(-n2ccc(CN3CCCC3Cn3cccn3)n2)cc1 (configuration not stated)	4.81%	-19.3%
CCCc1nc(C(=O)N2CCCn3nc(CCC(=O)O)cc3C2)cs1	-2.6%	15.5%
O=C(NCCOc1ccc(F)c(F)c1)NCc1cccc(CO)c1	0.257%	-6.88%
Cc1cccc(-n2c(C)cc(C(=O)N3CCn4c(C)nnc4C3)c2C)c1	3.51%	36.2%
CC(C)Nc1nc2c(cc1C(=O)N(C)C)CCNCC2	3.61%	-0.0143%
Cn1ccnc1CN1CCC2(CC(=O)N(c3cccc(F)c3)C2)C1 (configuration not stated)	6.19%	-33.1%
CCC(C)(C)NC(=O)CN(C)C(c1cccc(F)c1)c1ccccn1 (configuration not stated)	-1.18%	15.1%
CN1CCC(Oc2ccc(NC(=O)c3cccc(Cl)c3)cc2)CC1	-0.327%	-51%
CCOC(=O)CNC(=O)c1cccnc1Oc1ccc(Cl)cc1	-1.89%	6.74%
Cc1csc(CNC(=O)Nc2cc(C(F)(F)F)c[nH]c2=O)n1	-5.12%	8.58%

SMILES	Percent Effect [1]	Percent Effect [2]
COc1cc(C(C)=O)ccc1OCC(=O)N(C)Cc1cnn(C)c1	-4.92%	0.928%
CCc1cnc(CN(C)C2CCN(CCc3cccs3)C2)o1 (configuration not stated)	2.92%	23.3%
Cc1nc(C)n(CC2CCCCN2CC(=O)N(C)Cc2ccco2)n1 (configuration not stated)	1.76%	3.6%
COc1ccccc1[C@@H]1CN(Cc2cc(C(C)(C)C)[nH]n2)C[C@H]1C(=O)O	1.28%	-6.54%
NC(=O)COc1cccc(C(=O)N2CCCC(n3ccnc3)C2)c1 (configuration not stated)	0.962%	-19.9%
Cc1cnc(CN2CCCC(c3cc(C(N)=O)[nH]n3)C2)o1 (configuration not stated)	9.73%	13.4%
CC(C)Cc1noc(CN2CCN(CCOc3ccc(Cl)cc3)CC2)n1	0.745%	10.8%
COCCN1CCN(Cc2cccc(C(=O)N(C)C)c2)CC1C (configuration not stated)	1.34%	-34.7%
CN1CCCC[C@@H]2[C@H]1[C@@H](c1ccccc1)CCN2C(=O)c1ccccc1	-4.21%	-4.17%
CC(C)c1nc(C2CCCN2C(=O)c2nccnc2N)no1 (configuration not stated)	-5.36%	-16.2%
CCC(C)c1noc(C2CCN(C(=O)c3cccs3)CC2)n1 (configuration not stated)	4.84%	-48%
Cc1ccc(C)c(OC2CCN(C(=O)c3ccc(O)nc3)CC2)c1	-0.922%	26.4%
Cc1[nH]c(=O)[nH]c(=O)c1CN1CCCC(CCc2c(F)cccc2F)C1 (configuration not stated)	0.725%	0.432%
Cc1ccc(SCC(=O)NS(=O)(=O)c2ccc3c(c2)OCCO3)cc1	3.3%	21.2%
Cc1csc(N2CCCN(Cc3noc(C)n3)CC2)n1	1.56%	-19.8%
O=c1ccc(-c2ccccc2F)nn1CCN1CCCS1(=O)=O	-1.45%	-0.28%
COC(=O)c1cccn1C1CCN(C(=O)c2cc(C)ccc2O)CC1	3.4%	21.2%
C[C@@H]1C[C@@H]2CCN(C(=O)c3cnccn3)C[C@H]2O1	0.69%	-15.2%
COCCNC(=O)CN1CCN(c2nc(C)cs2)C(C)C1 (configuration not stated)	-0.728%	-15.9%
CCc1cc(NCC(O)CN2CCCCC2)n2ncnc2n1 (configuration not stated)	8.06%	-8.11%
Cc1ccc(NC(=O)N2C[C@H]3CC[C@@H]2CN(Cc2cscn2)C3)cc1	-2.57%	8.71%
COCCCN1CC2(CCCCN2C(=O)c2ccsc2)CC1=O (configuration not stated)	-3.53%	-5.69%
Cc1[nH]nc2ncc(C(=O)N3CCN(CC(C)C)CC3)cc12	-2.36%	33.6%
NC(=O)c1nc(COc2ccc3c(c2)OCO3)no1	-0.145%	-76.3%
Cc1ccsc1CNC(=O)Cc1c(C)nc2c(c1C)c(=O)[nH]n2C	-4.18%	23.7%
